Source: PubChem (National Center for Advancing Translational Sciences (NCATS))
L3MBTL1 inh = blocks human L3MBTL1 | AlphaScreen L3MBTL1–H3K9me1 peptide binding | actives 0.66% (n = 230,000) | Q9Y468 | Potency, µM (doses to about 57.1 µM), hits mostly inhibitors; further: nearly all actives have a fitted effect of over 60% in size
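Read-out is AlphaScreen signal from streptavidin donor and nickel chelate acceptor beads (10 ug/mL final each) bridging L3MBTL1 (50 nM) and biotinylated K9-monomethylated H3(1-15) peptide (75 nM), after 30 min compound exposure at room temperature.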
BAZ2B block = inhibitors of human BAZ2B bromodomain. Q9UIF8. AlphaScreen BAZ2B-H3K14Ac peptide displacement. Potency, µM (highest dose often 114 µM), usual class: inhibitors. actives 4.4% (n = 360,000); further: nearly all actives have a fitted effect of over 60% in size
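Complex of BAZ2B and biotin-H3K14Ac (50 nM apiece) forms over 30 min at RT, then faces library compounds up to 110 uM for another 30 min; AlphaScreen beads added, 20 min dark incubation, luminescence read.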
Sfp PPTase inh = Sfp phosphopantetheinyl transferase inhibition | actives 3.5% (n = 310,000) | Biochemical Sfp PPTase activity, qHTS | Potency, µM, hits mostly inhibitors;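 further: the enzyme is Sfp with the accession as filed and its product quenches rhodamine fluorescence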
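Sfp 15 nM + cpd, 15 min RT; start w/ rhodamine-CoA 5 uM, BHQ-2-YbbR 12.5 uM (final); 50 mM Hepes pH 7.6, 10 mM MgCl2, 0.01% NP-40, 0.01% BSA; read 525/598 nm at 0 and 30 min.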
G9a inh = inhibitors of human histone lysine methyltransferase G9a; Q96KQ7; G9a H3K9 monomethylation, AlphaScreen, 2 h; Potency, µM (series often up to 102 µM), actives largely listed as inhibitors; actives 8.8% (n = 350,000); AID 504332; further: nearly all actives have a fitted effect of over 75% in size
Target sequence (Q96KQ7 913-1193 limits assumed): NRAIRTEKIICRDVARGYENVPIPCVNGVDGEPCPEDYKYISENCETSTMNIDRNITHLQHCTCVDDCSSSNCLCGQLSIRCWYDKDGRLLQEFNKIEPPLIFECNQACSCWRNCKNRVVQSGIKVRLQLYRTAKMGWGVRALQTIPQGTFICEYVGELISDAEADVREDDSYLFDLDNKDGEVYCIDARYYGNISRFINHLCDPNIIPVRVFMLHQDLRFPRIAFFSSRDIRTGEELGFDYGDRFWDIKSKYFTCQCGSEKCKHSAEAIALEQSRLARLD
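G9a (20 nM) was preincubated 15 min with compound, then reacted 2 h at room temperature with 500 nM biotin-H3K9 peptide and 20 µM SAM. Monomethyl-H3K9 detected by AlphaScreen using anti-H3K9me1 antibody.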
HP1b chromo inh = HP1-beta chromodomain-methylated histone interaction inhibition; actives 0.56% (n = 390,000); AID 540317; AlphaScreen HP1-beta / biotin-H3K9me3 peptide binding; Potency, µM (series often up to 114 µM), actives largely listed as inhibitors; P83916; further: nearly all actives have a fitted effect of over 70% in size
Target sequence (P83916 whole entry, looked up): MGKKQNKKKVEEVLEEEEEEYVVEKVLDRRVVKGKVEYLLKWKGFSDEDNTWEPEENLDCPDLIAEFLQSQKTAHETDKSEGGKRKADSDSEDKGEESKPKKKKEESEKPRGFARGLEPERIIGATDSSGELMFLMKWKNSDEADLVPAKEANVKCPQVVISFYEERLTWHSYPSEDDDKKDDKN
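HP1-beta protein (50 nM final) preincubated 30 min at room temperature with biotinylated H3(1-18)K9me3 peptide (50 nM) in PBS pH 7.4, 0.01% Tween-20, then compound added for 30 min. AlphaScreen streptavidin donor/nickel chelate acceptor beads (10 ug/mL final), 30 min dark, luminescence read.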
JMJD2A Tudor = JMJD2A Tudor domain (human) inhibition; AlphaScreen JMJD2A-Tudor / H3K4me3 peptide binding; Potency, µM (series often up to 114 µM), most hits filed as inhibitors; actives 4.4% (n = 390,000); further: nearly all actives have a fitted effect of over 50% in size
Numbers stand for hits; i = inactive; ? = inconclusive; nt = not tested or not shown; [ ] = dose if it differs, or a comment. Shown are actives, neighbours in structure and some others; about 12% of the full set was active somewhere. The call rests on the fitted dose curve; in most records, active means well fitted curve in the direction sought with a large enough effect; inconclusive means small, poorly fitted or top-dose-only effect, or another doubt; inactive means no such curve, though single readings can be large; an effect the other way counts as inactive or inconclusive.

SMILES	L3MBTL1 inh	BAZ2B block	Sfp PPTase inh	G9a inh	HP1b chromo inh	JMJD2A Tudor
CCOC(=O)C1CCN(c2c([N+](=O)[O-])c(C(Cl)Cl)nn2-c2ccccc2)CC1	i	?	i	?	?	?
Cc1cccc(N2CCN(c3ncnc4c3nc3n4CCCCC3)CC2C)c1 (stereo unspecified)	nt	?	nt	?	i	?
COc1cccc(N2CCN(C(=O)c3ccc4ccccc4c3)CC2)c1	i	i	nt	50µM	i	?
O=C(c1ccco1)N1CCN(C(=O)c2ccc(Cn3cc(Br)cn3)o2)CC1	nt	i	i	50µM	i	i
O=C(NCc1cccc(Br)c1)c1cccn1-c1nnc(N2CCCCC2)s1	nt	i	nt	i	i	i
COc1ccc(/C=N/c2oc(C)c(C)c2C#N)c(OC)c1	i	i	i	50µM	i	i
CN(C)c1ccc(CN(C)C2CCCCC2)cc1	nt	?	i	50µM	i	i
O=C(N/N=C/c1ccsc1)c1cc(-c2ccncc2)nc2ccccc12	i	i	i	i	i	i
CC(=O)c1ccc(N2CCN(S(=O)(=O)c3ccc(-c4coc(C)n4)cc3)CC2)cc1	nt	i	nt	i	i	i
COc1ccc(OCc2nn3c(Cn4cnc5ccccc54)nnc3s2)cc1	i	i	25µM	5.6µM	?	i
O=c1c(N=Nc2ccc(O)cc2)c(-c2ccccc2)[nH]n1-c1ccc([N+](=O)[O-])cc1	i	i	i	7.08µM	i	?
CC(=O)N1CCc2cc(C(=O)CN3CCC(C)CC3)ccc21	i	i	i	17.8µM	i	i
O=C(c1cc(Cl)nc2ccccc12)N1CCc2ccccc2C1	nt	i	i	i	i	i
CN(C(=S)NC(=O)C12CC3CC(CC(C3)C1)C2)c1ccc(O)cc1	i	nt	nt	nt	10µM	50.1µM
CC1=NN(c2ccccc2)C(=O)/C1=C/c1cn(C)c2ccccc12	?	5µM	i	i	11µM	6.3µM
CCOC(=O)c1c(S(=O)(=O)N2CCCC(C(=O)NCc3ccccc3Cl)C2)c(C)n(C)c1C (stereo unspecified)	nt	i	nt	i	i	i
C/C(=N\NC(=S)NC(C)C)c1ccc2c(c1)OCCO2	i	?	i	?	50.1µM	?
CCS(=O)(=O)N1CC(=O)N(c2ccc(Cl)cc2C)C(C)(C(=O)NC2CCCCC2)C1 (stereo unspecified)	nt	i	nt	i	i	i
COc1ccc(C2N(c3ccc(Cl)cc3)N=C(C(C)=O)N(C)N2C(C)=O)cc1 (stereo unspecified)	nt	?	i	28µM	i	?
O=C(N/N=C/c1ccc(-c2cccc([N+](=O)[O-])c2)o1)c1ccc([N+](=O)[O-])cc1	i	i	i	i	i	i
O=C(Nc1ccc(Oc2ccccc2)cc1)c1ccc(F)c(S(=O)(=O)N2CCN(c3ccccc3F)CC2)c1	nt	i	nt	i	i	i
O=S(=O)(c1ccc(Cl)cc1)N(CCCN1CCOCC1)Cc1cccs1	nt	50µM	i	28µM	i	8.9µM
O=C(C[n+]1cccc(C(=O)N/N=C/c2cccc([N+](=O)[O-])c2)c1)c1ccccc1	i	i	nt	50µM	i	i
COc1ccc(C2CC(c3ccccc3)=NN2C(=O)CCCC(=O)O)cc1 (stereo unspecified)	i	i	i	i	i	i
COc1ccc2c(c1)c1nc3n(c(=O)c1n2CC(=O)Nc1ccccc1)CCCS3	nt	i	i	nt	i	i
SMILES	L3MBTL1 inh	BAZ2B block	Sfp PPTase inh	G9a inh	HP1b chromo inh	JMJD2A Tudor
Nc1[nH]n(-c2ccccc2)c(=O)c1N=Nc1ccc2c(c1)OCO2	nt	3.98µM	i	i	?	10µM
CC(C)[C@H]1CN=C2N(C[C@H](C)NC(=O)CCC3CCCCC3)[C@H](Cc3ccc(O)cc3)CN21	nt	i	50µM	?	i	79µM
Cc1occc1C(=O)n1cnc2ccccc21	i	i	i	?	nt	nt
CC[C@H]1OC(=O)[C@H](C)[C@@H](O[C@H]2C[C@@](C)(OC)[C@@H](O)[C@H](C)O2)[C@H](C)[C@@H](O[C@@H]2O[C@H](C)C[C@H](N(C)C)[C@H]2O)[C@](C)(O)C[C@@H](C)CN(C)[C@H](C)[C@@H](O)[C@]1(C)O	nt	nt	i	i	i	i
CCc1ccc(NC(=O)C2CCN(S(=O)(=O)c3c(C)noc3/C=C/c3ccco3)CC2)cc1	nt	nt	nt	i	i	i
COc1ccc2c(c1)O[C@@H](c1cccc(C(F)(F)F)c1)[C@H](OC(=O)NCc1ccco1)C2=O	nt	nt	i	nt	nt	nt
CC(=O)/C(=N/Nc1ccccc1Cl)Sc1nnc(C(O)c2ccccc2)n1-c1ccccc1 (stereo unspecified)	i	i	i	10µM	i	?
CC(=O)NN1C(=O)/C(=C2/Sc3ccc(Cl)cc3N2C)SC1=S	nt	i	i	i[2.33 µM]	i	i
Cn1ccnc1SCC(=O)c1ccc(O)cc1	i	i	i	?	i	i
Cc1nc2sc3c(c2c(=O)n1NC(=O)CCBr)CCCC3	i	i	i	50µM	i	i
CCCCn1c(N)c(N(CCOC)C(=O)COC(=O)CSc2cc(C)c3ccccc3n2)c(=O)[nH]c1=O	i	i	nt	i[2.33 µM]	i	i
CC(C)COC(=O)CNc1n[nH]c(=S)[nH]c1=O	nt	i	?	i[12.7 µM]	i	50µM
CC1CC(C)CN(CCOc2ccc(Br)cc2)C1 (stereo unspecified)	i	?	i	11.2µM	?	28.2µM
O=C(COc1ccc(Br)cc1)OCCN1CCCCC1	i	i	i	i	i	i
Cc1ccc2cccc(N=Cc3c(C)[nH]n(-c4ccccc4)c3=O)c2n1	i	i	i	10µM	i	?
CC(C)(C)C(=O)NC(=S)Nc1sc2c(c1C(N)=O)CCC2	i	i	45µM	5.6µM	?	i
CC1CCCN(C(=O)COC(=O)c2cccc(NS(=O)(=O)c3ccccc3)c2)C1 (stereo unspecified)	i	i	nt	i	i	i
CCN(CC)c1ccc(/C=N/Nc2ccc(C)cc2)c(O)c1	?	45µM	40µM	1.8µM	i	i
CN(c1ccccc1)S(=O)(=O)c1ccc(Cl)c(C(=O)Nc2ccc(N3CCOCC3)cc2)c1	i	?	i	50.1µM	i	?
O=C(NC(Cc1ccccc1)C(=O)O)/C(=C/c1ccc([N+](=O)[O-])cc1)NC(=O)c1ccc(Br)o1 (stereo unspecified)	nt	i	i	i	i	i
OC(CON=C1c2ccccc2-c2ccccc21)CN1CCNCC1 (stereo unspecified)	nt	20µM	i	50µM	?	3.5µM
NC(=O)NC(=O)COC(=O)c1ccc(OC(F)(F)F)cc1	i	i	i	i	i	i
COc1ccccc1C1CCN(Cc2cccc([N+](=O)[O-])c2)CC1	i	?	i	nt	i	?
CN(C)c1ccc(N/C(N)=N/c2nc(C(F)(F)F)cc(C(F)(F)F)n2)cc1	nt	?	i	13µM	i	i
COc1ccc(/C=N\NC(=O)c2ccc([N+](=O)[O-])cc2)cc1COc1c(F)c(F)cc(F)c1F	nt	i	i	63.1µM	i	i
COc1ccccc1N1CCN(/N=C/c2cc(OC)c(OC)c(OC)c2)CC1	?	?	i	?	?	?
OCCNCCOc1ccccc1F	i	i	i	i	i	i
